Screening data as filed in PubChem.
HP1b chromo inh: HTS for Inhibitors of HP1-beta Chromodomain Interactions with Methylated Histone Tails. Chromobox protein homolog 1 (Homo sapiens), P83916. AlphaScreen HP1-beta / biotin-H3K9me3 peptide binding. Potency, µM (doses to about 114 µM), for the others: at the highest dose activity change, negative = inhibition, actives largely listed as inhibitors. hit rate 0.56% among 390,000. AID 540317, 2011; also: nearly all actives have a fitted effect of over 70% in size
Target sequence (P83916 whole entry, looked up): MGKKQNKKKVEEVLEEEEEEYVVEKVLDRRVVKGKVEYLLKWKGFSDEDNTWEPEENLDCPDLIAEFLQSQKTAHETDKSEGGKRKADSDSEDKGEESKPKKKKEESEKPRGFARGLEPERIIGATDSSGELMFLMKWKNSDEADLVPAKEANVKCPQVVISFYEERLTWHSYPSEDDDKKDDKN
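HP1-beta protein (50 nM final) preincubated 30 min at room temperature with biotinylated H3(1-18)K9me3 peptide (50 nM) in PBS pH 7.4, 0.01% Tween-20, then compound added for 30 min. AlphaScreen streptavidin donor/nickel chelate acceptor beads (10 ug/mL final), 30 min dark, luminescence read.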
BAZ2B block: qHTS Assay for Inhibitors of BAZ2B; Bromodomain adjacent to zinc finger domain protein 2B (Homo sapiens), Q9UIF8; AlphaScreen BAZ2B-H3K14Ac peptide displacement; Potency, µM (series often up to 114 µM), for the others: at the highest dose activity change, negative = inhibition, usual class: inhibitors; hit rate 4.4% among 360,000; also: % is scaled to controls: 0 for no effect and ±100 for the full control effect; nearly all actives have a fitted effect of over 60% in size
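AlphaScreen displacement: compounds (up to 110uM) incubated 30 min at room temperature with a preformed 50 nM BAZ2B/50 nM biotinylated H3K14Ac peptide complex in PBS pH 7.4 with Tween-20. Donor and acceptor beads at 10 ug/mL final added, 20 min light-protected before reading.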
G9a inh: qHTS Assay for Inhibitors of Histone Lysine Methyltransferase G9a | hit rate 8.8% among 350,000 | Potency, µM (highest dose often 102 µM), inactives show at the top dose activity, negative = inhibition, hits mostly inhibitors | Histone-lysine N-methyltransferase EHMT2 (Homo sapiens), Q96KQ7 | AID 504332, 2011 | G9a H3K9 monomethylation, AlphaScreen, 2 h; also: % is scaled to controls: 0 for no effect and ±100 for the full control effect; nearly all actives have a fitted effect of over 75% in size
Target sequence (Q96KQ7 913-1193 limits assumed): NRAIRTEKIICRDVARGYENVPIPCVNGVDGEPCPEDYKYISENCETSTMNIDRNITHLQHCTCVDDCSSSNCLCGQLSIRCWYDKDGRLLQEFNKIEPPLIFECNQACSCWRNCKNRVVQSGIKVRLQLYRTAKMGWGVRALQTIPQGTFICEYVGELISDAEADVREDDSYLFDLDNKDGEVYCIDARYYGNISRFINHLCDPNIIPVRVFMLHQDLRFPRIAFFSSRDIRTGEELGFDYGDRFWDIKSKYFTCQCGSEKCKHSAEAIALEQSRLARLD
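Using a bead-based AlphaScreen, monomethylated H3K9 product from 2 h room-temperature reactions (G9a 20 nM, peptide 500 nM, SAM 20 uM) was detected with 0.5 ug/mL rabbit anti-H3K9me1 antibody.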
JMJD2A Tudor: qHTS Assay for Inhibitors of JMJD2A-Tudor Domain | AlphaScreen JMJD2A-Tudor / H3K4me3 peptide binding | Potency, µM (highest dose often 114 µM), for inactives: top-dose activity change, negative = inhibition, usual class: inhibitors | hit rate 4.4% among 390,000; also: % is scaled to controls: 0 for no effect and ±100 for the full control effect; nearly all actives have a fitted effect of over 50% in size
L3MBTL1 block: qHTS Assay for the Inhibitors of L3MBTL1; Lethal(3)malignant brain tumor-like protein 1 (Homo sapiens), Q9Y468; AlphaScreen L3MBTL1–H3K9me1 peptide binding; Potency, µM (series often up to 57.1 µM), inactives show top-dose activity, negative = inhibition, hits mostly inhibitors; hit rate 0.66% among 230,000; AID 485360, 2010; also: % is scaled to controls: 0 for no effect and ±100 for the full control effect; nearly all actives have a fitted effect of over 60% in size
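L3MBTL1 (50 nM) pre-complexed 30 min with biotinylated H3(1-15)K9me1 peptide (75 nM), then compounds added for 30 min at room temperature; AlphaScreen streptavidin donor/nickel chelate acceptor beads (10 ug/mL final) read after 30 min dark incubation.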
Sfp PPTase inh: qHTS Assay for Inhibitors of Bacillus subtilis Sfp phosphopantetheinyl transferase (PPTase). 4'-phosphopantetheinyl transferase ffp (Bacillus subtilis), Q9F4F7. Biochemical Sfp PPTase activity, qHTS. Potency, µM, inactives show largest response in the series, negative = inhibition, hits mostly inhibitors. hit rate 3.5% among 310,000. AID 1490, 2009;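 also: the enzyme is Sfp with the accession as filed and its product quenches rhodamine fluorescence; 0% = enzyme reaction without inhibitor and -100% = no enzyme wells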
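Buffer: 50 mM Hepes-Na pH 7.6, 10 mM MgCl2, 0.01% Nonidet P-40, 0.01% BSA. Enzyme 15 nM, pre-exposed to compound 15 min; substrates then added and fluorescence change tracked over 30 min.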
Numbers without * were called inactive; ? = inconclusive; . = not tested or not shown; [ ] = remark or other dose. Shown are actives, neighbours in structure and some others; about 12% of the full set was active somewhere. Calls follow the shape of the dose curve; as a rule, active = well fitted curve in the direction sought with a large enough effect; inconclusive = small, poorly fitted or top-dose-only effect, or another doubt; inactive = no such curve, though single readings can be large; an effect the other way counts as inactive or inconclusive. Potency is read from the fitted curve at half-maximal effect.

SMILES	HP1b chromo inh	BAZ2B block	G9a inh	JMJD2A Tudor	L3MBTL1 block	Sfp PPTase inh
Cc1c(Cl)cccc1-n1c(CCC(=O)O)ccc1-c1cccs1	4.1%	-33.2%	?	-34.3%	.	.
COC(=O)c1cccnc1SCc1ccccc1	134.9%	105.9%	22.7%[59 µM]	122.7%	42.0%	-0.5%
CN(C(=O)CSc1nnc(-c2cccnc2)o1)C1CCCCC1	40.1%	4.4%	-13.2%[59 µM]	3.0%	-4.6%	.
COc1ccccc1NC(=O)CN1CCN(C2c3ccccc3-c3ccccc32)CC1	-6.5%	-36.6%	.	-29.9%	-4.6%	?
O=C(NC1CCCCC1)C(c1cc2c(cc1[N+](=O)[O-])OCO2)N1CCCCC1 (stereo not given)	.	?	-5.8%	.	-12.4%	-13.9%
Cc1ccc(C)c(C(=O)N2CCC(c3nc4c(nnn4Cc4ccccc4)c(=O)[nH]3)CC2)c1	47.7%	-0.3%	-3.1%[59 µM]	-14.4%	.	.
O=C(O)c1ccc(CNC(=O)C2CCCN2C(=O)OCc2ccccc2)cc1 (stereo not given)	24.4%	1.1%	15.7%	-13.5%	.	6.3%
CCN(CC)c1ccc(/C=N/Nc2cccc(C)c2)c(O)c1	17.8µM*	50.1µM*	1.41µM*	39.8µM*	-27.7%	?
COc1ccc(OCC(O)CN2CCN(Cc3ccc4c(c3)OCO4)CC2)cc1 (stereo not given)	27.5%	-11.6%	20µM*	-12.7%	-2.6%	15.0%
Cc1nn(C(C)C(=O)Nc2sc3c(c2C#N)CCCC3)c(C)c1[N+](=O)[O-] (stereo not given)	10.3%	0.4%	?	-7.0%	0.1%	18.5%
COc1cc(C(C)=NNC(=O)c2ccncc2)ccc1O	6.5%	.	.	31.6µM*	.	.
CCOC(=O)SC1=N/C(=C\c2ccc(N(C)C)cc2)C(=O)S1	35.5µM*	12.6µM*	10µM*	20µM*	-23.2%	-4.4%
Cc1ccc(S(=O)(=O)NNC(=O)c2ccc3ccccc3n2)cc1	35.7%	?	?	-14.6%	.	12.6%
COc1ccc(N2CCN(C(=S)Nc3ccccc3OC)CC2)cc1	-10.0%	-9.5%	22.5%[0.501 µM]	-21.8%	-1.2%[2.29 µM]	17.3%
CSc1ccc(CN2CCC(Cc3ccccc3)CC2)cc1	-10.1%	70.8µM*	7.08µM*	35.5µM*	-22.9%	-9.8%
S=c1[nH]nc(-c2cc(-c3ccco3)[nH]n2)n1-c1cccc2ccccc12	?	39.8µM*	3.98µM*	89.1µM*	?	10µM*
N#CC(C#N)=NNc1ccc(S(=O)(=O)N2CCCCC2)cc1	-35.3%	?	10µM*	39.8µM*	-21.7%	14.8%
C=CC[C@H]1Cc2c(cccc2[N+](=O)[O-])[C@H](CC=C)N1	25.9%	39.8µM*	-10.1%[59 µM]	-30.8%	.	4.2%
COc1cc(/C=C/C(=O)OCC(=O)NCc2ccco2)ccc1O	8.3%	-17.1%	39.8µM*	-10.7%	-6.9%	.
Clc1cccc(-n2ncc3c(NCCCn4ccnc4)ncnc32)c1	27.3%	28.2µM*	-11.0%[59 µM]	?	.	.
COc1cc(CNc2ccccc2SC)ccc1O	0.2%	?	?	35.5µM*	-1.1%	79.4µM*
CCc1ccc(NC(=O)c2cc3nc(-c4ccc(C)cc4)cc(C(F)(F)F)n3n2)cc1	0.5%	-10.7%	1.0%[59 µM]	-12.3%	.	.
CCOc1ccccc1Nc1nc(-c2sc(NC(=O)c3ccccc3)nc2C)cs1	.	?	31.6µM*	.	-9.8%	1.5%
CCOC(=O)Cc1csc(NC(=S)NC(=O)c2cc(OC)c(OC)c(OC)c2)n1	7.4%	?	1.1%[59 µM]	?	.	?
CC(=O)Nc1ccc(NC(=O)CSc2ccc(-c3ccc4c(c3)OCO4)nn2)cc1	17.3%	2.6%	7.94µM*	-25.7%	3.4%	-20.8%
SMILES	HP1b chromo inh	BAZ2B block	G9a inh	JMJD2A Tudor	L3MBTL1 block	Sfp PPTase inh
CCCCSc1nc(NCc2ccco2)c2c3c(sc2n1)COC(C)(C)C3	28.7%	-27.5%	50.1µM*	-22.5%	-1.8%	?
CCN(CC)c1ccc(/C=N/NC(=S)NC)c(O)c1	?	39.8µM*	?	44.7µM*	.	-8.2%
COc1ccc(OC)c(NC(=O)CS(=O)(=O)c2cn(CC(=O)N3CCOCC3)c3ccccc23)c1	-1.0%	-1.3%	-50.1%	-4.9%	.	-1.7%
CC(=O)c1ccc(Sc2nnnn2-c2ccccc2)c([N+](=O)[O-])c1	-2.4%	?	?	-23.2%	-18.0%	-9.0%
COc1ccc(C(=O)NCCc2csc(-c3ccc(Cl)cc3)n2)c(OC)c1	22.9%[57 µM]	1.3%	6.3%[59 µM]	-4.5%	.	.
COc1ccc(NC(=S)N(CCc2c(C)[nH]c3ccc(C)cc23)Cc2ccco2)cc1	-9.8%	?	79.4µM*	?	-12.0%	18.6%
Cc1nnc(NC(=O)C2CCCO2)s1 (stereo not given)	-4.6%	1.0%	8.91µM*	-18.6%	11.4%[11.4 µM]	-6.3%
Cc1ccc(S(=O)(=O)NC(=O)c2ccc(-c3ccc(C)c4ccccc34)o2)cc1	-2.1%	?	50.1µM*	44.7µM*	-7.2%	-2.7%
CCC(=Cc1ccc(CC)cn1)CC	15.3%[57 µM]	?	39.8µM*	-4.1%	53.9%	-6.9%
COc1ccc2cc(/C=C/C(=O)N3CCN(CC(=O)N4CCCCCC4)CC3)ccc2c1	42.1%	-17.0%	70.8µM*	-22.5%	.	4.6%
COc1ccc(-c2noc(N3CCCC(C(=O)Nc4ccc(C(C)=O)cc4)C3)n2)cc1 (stereo not given)	40.1%	-2.4%	80.6%	5.3%	.	-14.3%
CC(=O)c1ccc(N2CCN(S(=O)(=O)c3ccc4[nH]c5c(c4c3)CCCC5)CC2)cc1	-16.2%	-37.4%	?	?	.	.
CCCc1cc(=O)[nH]c(SCC(=O)c2ccc(S(=O)(=O)N3CCCC3)cc2)n1	-5.7%	6.3%	50.1µM*	-19.3%	-7.3%	-8.4%
O=C(OCC#CCSc1nnc(-c2cccc3ccccc23)o1)c1sc(Cl)c(Cl)c1Cl	.	.	.	4.8%	.	.
O=C(C1=C(O)C(=O)N(CCN2CCOCC2)C1c1cccc(F)c1)c1cc2ccccc2o1 (stereo not given)	15.4%[57 µM]	-35.5%	5.3%[0.0925 µM]	-23.0%	.	2.4%
